Measured values reported in the supplement of paper PMC10849652.
Of roughly 7,900 targets only a part is listed; those with a hit were picked by preference. About 0.6% of all pairs of compound and target were hits. Unmarked numbers belong to inactive results.

compound: CN1CCN(CCOc2cc(OC3CCOCC3)c3c(Nc4c(Cl)ccc5c4OCO5)ncnc3c2)CC1 [saracatinib]; test: log2 fold change, soluble protein after heating vs DMSO (PISA); higher = thermal stabilisation; K562 cells, 10 uM, 30 min; active = over 0.2 and 3.5 SD of the protein, either way, in both replicates (recomputed)
Outline: (§1)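 Values are thermal stability changes relative to control samples and are taken from duplicates. They are stated as log2 fold changes. Before quantification by TMTpro 16plex LC-MS/MS with equalised channel sums, K562 cells at 2×10^6 cells/mL were treated with 10 μM compound for 30 min, heated in aliquots for 3 min across 48°C-58°C, pooled, extracted in PBS with 0.5% NP-40 at 4°C, and centrifuged at 21,000xg for 90 min to give the soluble supernatant.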

Sequence of UniProt P52597 (P52597 whole entry, looked up): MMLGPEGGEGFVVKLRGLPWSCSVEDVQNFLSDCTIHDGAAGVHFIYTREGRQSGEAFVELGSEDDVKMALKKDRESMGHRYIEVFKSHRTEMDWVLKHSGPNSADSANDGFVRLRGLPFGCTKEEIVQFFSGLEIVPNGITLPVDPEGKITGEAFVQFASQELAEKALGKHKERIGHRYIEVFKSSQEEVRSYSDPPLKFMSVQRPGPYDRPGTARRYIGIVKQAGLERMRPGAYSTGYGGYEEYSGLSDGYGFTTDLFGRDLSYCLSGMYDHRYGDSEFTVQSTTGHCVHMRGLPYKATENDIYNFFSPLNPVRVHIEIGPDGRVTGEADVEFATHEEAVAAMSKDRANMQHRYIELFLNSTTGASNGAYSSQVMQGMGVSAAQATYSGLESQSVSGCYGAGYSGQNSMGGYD
Sequence of UniProt Q9H4A6 (Q9H4A6 whole entry, looked up): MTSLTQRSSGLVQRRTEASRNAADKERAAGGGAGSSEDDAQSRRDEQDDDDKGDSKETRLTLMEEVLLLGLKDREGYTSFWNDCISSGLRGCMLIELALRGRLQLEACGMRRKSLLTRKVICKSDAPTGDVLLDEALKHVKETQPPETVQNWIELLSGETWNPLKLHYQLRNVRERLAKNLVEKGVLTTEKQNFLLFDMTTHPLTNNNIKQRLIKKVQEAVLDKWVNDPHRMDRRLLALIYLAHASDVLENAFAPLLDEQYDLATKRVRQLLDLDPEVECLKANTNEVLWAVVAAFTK
Sequence of UniProt Q53R41 (Q53R41 whole entry, looked up): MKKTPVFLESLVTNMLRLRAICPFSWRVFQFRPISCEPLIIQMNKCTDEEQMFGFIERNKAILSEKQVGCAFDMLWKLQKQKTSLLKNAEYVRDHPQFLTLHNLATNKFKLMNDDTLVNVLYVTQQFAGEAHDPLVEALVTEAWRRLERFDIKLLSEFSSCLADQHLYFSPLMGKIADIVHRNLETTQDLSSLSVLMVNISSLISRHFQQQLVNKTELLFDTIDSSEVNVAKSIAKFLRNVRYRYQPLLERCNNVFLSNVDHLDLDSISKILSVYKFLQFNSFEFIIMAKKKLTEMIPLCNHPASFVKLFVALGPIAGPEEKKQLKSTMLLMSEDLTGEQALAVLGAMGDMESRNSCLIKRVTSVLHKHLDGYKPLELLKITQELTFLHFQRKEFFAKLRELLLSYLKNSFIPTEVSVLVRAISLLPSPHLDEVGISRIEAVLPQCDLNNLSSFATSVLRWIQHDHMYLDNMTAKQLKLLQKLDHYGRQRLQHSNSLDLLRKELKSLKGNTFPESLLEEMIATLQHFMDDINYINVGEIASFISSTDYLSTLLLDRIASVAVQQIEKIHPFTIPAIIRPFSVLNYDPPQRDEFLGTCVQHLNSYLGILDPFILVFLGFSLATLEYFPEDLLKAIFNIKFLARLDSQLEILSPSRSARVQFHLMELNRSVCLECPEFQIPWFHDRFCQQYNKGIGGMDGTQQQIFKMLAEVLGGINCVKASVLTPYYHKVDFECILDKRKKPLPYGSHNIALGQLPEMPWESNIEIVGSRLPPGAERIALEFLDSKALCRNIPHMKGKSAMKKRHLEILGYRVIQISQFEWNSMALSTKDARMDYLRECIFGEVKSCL
Sequence of UniProt Q658Y4 (Q658Y4 whole entry, looked up): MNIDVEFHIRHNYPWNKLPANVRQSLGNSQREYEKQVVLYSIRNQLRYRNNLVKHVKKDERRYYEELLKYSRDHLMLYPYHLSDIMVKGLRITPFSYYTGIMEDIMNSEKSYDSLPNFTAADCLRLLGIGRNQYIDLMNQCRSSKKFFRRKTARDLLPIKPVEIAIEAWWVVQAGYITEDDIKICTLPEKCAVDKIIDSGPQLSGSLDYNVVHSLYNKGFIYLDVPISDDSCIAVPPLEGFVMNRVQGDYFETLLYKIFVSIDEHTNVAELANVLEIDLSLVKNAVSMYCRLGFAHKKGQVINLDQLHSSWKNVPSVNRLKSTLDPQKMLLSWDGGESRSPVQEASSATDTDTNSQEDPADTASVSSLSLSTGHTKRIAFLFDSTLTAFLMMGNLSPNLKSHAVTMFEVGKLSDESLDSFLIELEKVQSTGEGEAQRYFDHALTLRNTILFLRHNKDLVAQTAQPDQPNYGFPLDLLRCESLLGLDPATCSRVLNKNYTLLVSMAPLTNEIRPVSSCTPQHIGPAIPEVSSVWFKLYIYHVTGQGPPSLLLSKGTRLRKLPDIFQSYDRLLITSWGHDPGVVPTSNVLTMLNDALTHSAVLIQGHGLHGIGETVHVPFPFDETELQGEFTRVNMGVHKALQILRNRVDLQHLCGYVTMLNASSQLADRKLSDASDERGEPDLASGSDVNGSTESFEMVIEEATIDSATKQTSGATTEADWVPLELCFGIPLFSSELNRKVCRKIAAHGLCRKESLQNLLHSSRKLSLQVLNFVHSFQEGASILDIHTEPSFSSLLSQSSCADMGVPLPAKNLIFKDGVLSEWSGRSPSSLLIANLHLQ
Sequence of UniProt Q8N9F7 (Q8N9F7 whole entry, looked up): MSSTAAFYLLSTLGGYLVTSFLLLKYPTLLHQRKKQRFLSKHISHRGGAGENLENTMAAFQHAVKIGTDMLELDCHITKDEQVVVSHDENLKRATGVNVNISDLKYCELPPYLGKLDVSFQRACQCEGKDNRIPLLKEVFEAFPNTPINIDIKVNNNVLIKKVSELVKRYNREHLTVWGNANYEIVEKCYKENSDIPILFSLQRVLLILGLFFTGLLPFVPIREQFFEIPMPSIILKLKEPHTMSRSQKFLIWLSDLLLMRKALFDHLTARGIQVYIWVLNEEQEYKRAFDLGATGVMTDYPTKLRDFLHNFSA
Sequence of UniProt P49841 (P49841 whole entry, looked up): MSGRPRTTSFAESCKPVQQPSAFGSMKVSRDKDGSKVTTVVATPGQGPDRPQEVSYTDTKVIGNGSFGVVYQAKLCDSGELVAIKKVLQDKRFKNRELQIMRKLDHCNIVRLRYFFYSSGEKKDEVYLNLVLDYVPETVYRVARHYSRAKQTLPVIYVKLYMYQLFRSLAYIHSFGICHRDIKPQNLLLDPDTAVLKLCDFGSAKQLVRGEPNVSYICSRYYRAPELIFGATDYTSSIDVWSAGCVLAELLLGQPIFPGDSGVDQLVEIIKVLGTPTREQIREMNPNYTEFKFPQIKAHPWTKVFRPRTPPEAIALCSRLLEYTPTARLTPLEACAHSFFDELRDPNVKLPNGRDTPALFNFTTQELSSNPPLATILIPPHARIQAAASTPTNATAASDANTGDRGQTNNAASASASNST
Sequence of UniProt Q9Y3D6 (Q9Y3D6 whole entry, looked up): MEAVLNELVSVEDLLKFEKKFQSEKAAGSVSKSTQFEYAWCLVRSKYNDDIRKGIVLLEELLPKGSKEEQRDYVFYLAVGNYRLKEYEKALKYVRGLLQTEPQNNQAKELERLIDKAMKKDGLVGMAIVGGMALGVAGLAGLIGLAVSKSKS
Sequence of UniProt P49356 (P49356 whole entry, looked up): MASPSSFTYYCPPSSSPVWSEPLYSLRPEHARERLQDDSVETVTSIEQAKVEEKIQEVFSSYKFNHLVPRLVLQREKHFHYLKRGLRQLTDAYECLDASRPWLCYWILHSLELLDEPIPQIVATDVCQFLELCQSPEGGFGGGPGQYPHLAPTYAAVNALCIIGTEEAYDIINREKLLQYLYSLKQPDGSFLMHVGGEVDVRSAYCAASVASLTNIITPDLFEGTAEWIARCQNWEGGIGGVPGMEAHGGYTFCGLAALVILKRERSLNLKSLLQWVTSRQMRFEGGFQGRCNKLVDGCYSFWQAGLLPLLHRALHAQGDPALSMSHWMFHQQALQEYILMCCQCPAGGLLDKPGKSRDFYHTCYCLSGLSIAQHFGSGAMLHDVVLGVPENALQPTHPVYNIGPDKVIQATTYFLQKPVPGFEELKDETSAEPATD
Sequence of UniProt P29083 (P29083 whole entry, looked up): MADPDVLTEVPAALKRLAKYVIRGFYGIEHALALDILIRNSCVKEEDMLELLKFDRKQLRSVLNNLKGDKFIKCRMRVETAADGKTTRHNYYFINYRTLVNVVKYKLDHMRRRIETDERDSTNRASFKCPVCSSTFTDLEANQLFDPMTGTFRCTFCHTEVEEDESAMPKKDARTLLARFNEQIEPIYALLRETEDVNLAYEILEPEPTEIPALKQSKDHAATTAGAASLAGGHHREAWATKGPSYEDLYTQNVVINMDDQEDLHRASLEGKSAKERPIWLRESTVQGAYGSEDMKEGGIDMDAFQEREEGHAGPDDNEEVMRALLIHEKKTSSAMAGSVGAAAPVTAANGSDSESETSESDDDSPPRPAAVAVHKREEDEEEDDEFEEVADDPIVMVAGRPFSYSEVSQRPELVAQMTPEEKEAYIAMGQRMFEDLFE
Sequence of UniProt Q9BUP3 (Q9BUP3 whole entry, looked up): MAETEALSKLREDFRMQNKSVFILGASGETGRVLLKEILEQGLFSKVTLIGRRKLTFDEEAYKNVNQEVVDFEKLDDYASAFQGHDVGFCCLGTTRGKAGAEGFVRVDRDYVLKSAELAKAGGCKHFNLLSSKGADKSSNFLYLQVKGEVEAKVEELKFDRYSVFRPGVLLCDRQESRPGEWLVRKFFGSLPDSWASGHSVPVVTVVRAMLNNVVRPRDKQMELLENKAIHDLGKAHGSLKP
Sequence of UniProt P06865 (P06865 whole entry, looked up): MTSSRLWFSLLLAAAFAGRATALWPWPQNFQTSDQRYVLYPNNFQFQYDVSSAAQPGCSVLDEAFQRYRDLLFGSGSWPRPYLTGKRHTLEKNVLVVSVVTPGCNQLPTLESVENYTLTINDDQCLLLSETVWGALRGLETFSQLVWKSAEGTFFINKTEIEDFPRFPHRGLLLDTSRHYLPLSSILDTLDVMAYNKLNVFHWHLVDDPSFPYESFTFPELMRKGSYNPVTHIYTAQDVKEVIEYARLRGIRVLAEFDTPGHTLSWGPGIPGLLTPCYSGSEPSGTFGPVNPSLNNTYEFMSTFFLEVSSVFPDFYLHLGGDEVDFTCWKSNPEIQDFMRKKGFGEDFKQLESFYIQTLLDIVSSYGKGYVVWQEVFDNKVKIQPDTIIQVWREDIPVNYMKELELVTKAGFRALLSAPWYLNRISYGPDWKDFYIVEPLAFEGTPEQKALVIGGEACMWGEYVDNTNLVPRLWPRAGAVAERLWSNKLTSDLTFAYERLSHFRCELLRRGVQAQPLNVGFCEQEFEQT

Question: With FNTB (UniProt P49356) as the target, how does the log2 fold change read?
Answer: 0.046

Question: Which log2 fold change does the source give for GOLPH3 (UniProt Q9H4A6) here?
Answer: -0.016

Question: GHDC (UniProt Q8N2G8) was tested. Which log2 fold change did it give?
Answer: 0.003

Question: How did the log2 fold change turn out when HDAC2 (UniProt Q92769) was run?
Answer: -0.001

Question: For FIBP (UniProt O43427), which log2 fold change is on record?
Answer: -0.074

Question: With FERMT3 (UniProt Q86UX7) as the target, how does the log2 fold change read?
Answer: 0.019

Question: Which log2 fold change does the source give for HIP1R (UniProt O75146) here?
Answer: 0.051

Question: Which log2 fold change does the source give for HNRNPF (UniProt P52597) here?
Answer: -0.042

Question: Which log2 fold change does the source give for HNRNPH2 (UniProt P55795) here?
Answer: -0.065

Question: How did the log2 fold change turn out when GALC (UniProt P54803) was run?
Answer: 0.033

Question: FASTKD1 (UniProt Q53R41) was tested. Which log2 fold change did it give?
Answer: -0.118

compound: CN1CCN(c2nc(C3=C(c4c[nH]c5ccccc45)C(=O)NC3=O)c3ccccc3n2)CC1 [sotrastaurin]; test: as above
Outline: as §1

Question: For FAM91A1 (UniProt Q658Y4), which log2 fold change is on record?
Answer: -0.049

Question: Which log2 fold change does the source give for GSK3B isoform 2 (UniProt P49841) here?
Answer: 0.2

Question: With GDPD1 (UniProt Q8N9F7) as the target, how does the log2 fold change read?
Answer: 0.21

Question: Which log2 fold change does the source give for FIS1 (UniProt Q9Y3D6) here?
Answer: 0.016

Question: GTF2H3 (UniProt Q13889) was tested. Which log2 fold change did it give?
Answer: -0.079

Question: For HSPA8 (UniProt E9PK54), which log2 fold change is on record?
Answer: -0.054

Question: With FMC1 (UniProt Q96HJ9) as the target, how does the log2 fold change read?
Answer: 0.09

Question: Which log2 fold change does the source give for HEXA (UniProt P06865) here?
Answer: 0.098

Question: How did the log2 fold change turn out when HTATIP2 isoform 3 (UniProt Q9BUP3) was run?
Answer: 0.023

Question: How did the log2 fold change turn out when GTF2E1 (UniProt P29083) was run?
Answer: -0.11

Question: For IDI1 isoform 2 (UniProt Q13907), which log2 fold change is on record?
Answer: 0.065

Question: With GAPVD1 isoform 6 (UniProt Q14C86) as the target, how does the log2 fold change read?
Answer: -0.158
